Results taken from PubChem BioAssay (NCATS).
Records with an inconclusive call do not appear. A number with no mark means an inactive call. Activity calls are given as the source filed them. The call rests on the fitted dose curve; in most records, active means well fitted cell-killing curve with a large enough effect; inconclusive means small, poorly fitted or top-dose-only effect; inactive means no such curve, though single readings can be large or run the other way.

Assay: qHTS of pediatric cancer cell lines to identify multiple opportunities for drug repurposing: Primary screen for A673 cells (AID 1347092); further: nearly all actives have a fitted effect of over 45% in size
Details: A673 Ewing sarcoma viability, CellTiter-Glo ATP luminescence, 48 h; series mostly up to 46 µM
Description: Drug repurposing or repositioning has been offered as a strategy for drug development in oncology programs. This approach has special potential for childhood cancers and other rare or orphan diseases, where the expected return on new drug development has been a disincentive to pharmaceuticals. […] In this project we exploit the poly-pharmacology of drugs to discover new indications via phenotypic screening of a panel of 19 well-characterized cell lines derived from solid tumors seen in children and adolescents. The goal is to identify approved drugs with previously unrecognized anticancer properties that has the potential to reveal new mechanisms and biological processes involved in carcinogenesis or drug resistance. We employed a titration-based paradigm (quantitative high-throughput screening or qHTS), where all compounds were tested at multiple concentrations for their effect on cell viability. Concentration-response curves (CRCs) were derived directly from the primary screen, and both potency and efficacy values were used to identify compounds with robust bioactivity profiles. We screened the NIH Chemical Genomics Center (NCGC) Pharmaceutical Collection (NPC) and Mechanism Interrogation Plate (MIPE) small molecule collections of approved and investigational compounds against these cell lines; and measured metabolically active cells after 48 hours of compound treatment as a proxy for cell viability. […] Assay Submitter: Nathalia J. Martinez, National Center for Advancing Translational Sciences, National Institutes of Health, Rockville, MD, USA; email: natalia.martinez@nih.gov. Shen, M et al. Quantitative high-throughput phenotypic screening of pediatric cancer cell lines identifies multiple opportunities for drug repurposing. Oncotarget 2017 Dec 19;9(4):4758-4772. PMID 29435139.
The cells were obtained from University of North Carolina (UNC), Pediatric Preclinical Testing Program (PPT), and Coriell Institute (CI). qHTS cell viability assay: Cells were assayed in growth media at a density of 500-1,000 cells/well. Five microliters of cells were dispensed into 1,536-well, white, solid-bottom, TC-treated plates (Greiner Bio One) using a multidrop dispenser and incubated at 37 degrees C, 5% CO2, under a humidified atmosphere for 5 hours. Twenty-three nanoliters of compounds and controls (neutral control DMSO or positive control bortezomib at final concentration of 2.3 uM) were subsequently transferred by Kalypsys pintool. For primary screens, the MIPE collection was tested at 11-point dilutions (final concentrations range from 0.78 nM to 46 µM) and the NPC collection at 8-point dilutions (final concentrations range from 0.59 nM to 46 µM). Compounds tested in follow-up screens were assayed at 11-point dilutions. Cells were incubated for 48 hours, followed by addition of 3 uL of CellTiter-Glo (Promega). After a 15min incubation at room temperature, samples were analyzed for luminescence intensity using a ViewLux High-throughput CCD imager equipped with clear filters.
On the % scale 0 is the no-effect control and ±100 the full control effect; potency means the concentration at half of the fitted maximal effect.

Compound | Potency | activity change, negative = cytotoxic
CCc1cc2c(cc1N1CCC(N3CCOCC3)CC1)C(C)(C)c1[nH]c3cc(C#N)ccc3c1C2=O | inactive | –
CCN(CC)CCCCNc1ncc2cc(-c3cc(OC)cc(OC)c3)c(NC(=O)NC(C)(C)C)nc2n1 | 18700 nM (active) | –
COc1c(N2C[C@@H]3CCCN[C@H]3C2)c(F)cc2c(=O)c(C(=O)O)cn(C3CC3)c12 | inactive | –
Nc1ccccc1NC(=O)c1ccc(CNc2nccc(-c3cccnc3)n2)cc1 | 2350 nM (active) | –
C#Cc1cccc(Nc2ncnc3cc(OC)c(OCCCCCCC(=O)NO)cc23)c1 | 9.3 nM (active) | –
CN(C)CCCN=c1c2ccccc2n(C)c2[nH]c(=O)n(C)c(=O)c12 | 2960 nM (active) | –
Cc1ccc(C(=O)Nc2cccc(C(F)(F)F)c2)cc1-c1ccc2nc(NCCN3CCOCC3)ncc2c1 | 4690 nM (active) | –
Cc1ccc(NC(=O)C2(c3ccc4c(c3)OC(F)(F)O4)CC2)nc1-c1cccc(C(=O)O)c1 | 59 nM (active) | –
COc1cc(OC2CCN(C)CC2)ccc1Nc1ncc2c(n1)n(C1CCCC1)c(=O)n2C | 14800 nM (active) | –
O=c1[nH]c(=O)n(C2CCCO2)cc1F (stereo not given) | inactive | –
Clc1cccc(-n2nnnc2NCc2ccccc2Oc2ccccn2)c1Cl | inactive | –
CCS(=O)(=O)c1cccc(-c2cc(C(=O)NC3CCN(C)CC3)c(C)c3[nH]c4ncc(C)cc4c23)c1 | 743 nM (active) | –
COc1ccc(-n2nc(C(N)=O)c3c2C(=O)N(c2ccc(N4CCCCC4=O)cc2)CC3)cc1 | 9350 nM (active) | –
CC(C)(C)NC(=O)[C@H]1CN(Cc2cccnc2)CCN1C[C@@H](O)C[C@@H](Cc1ccccc1)C(=O)N[C@H]1c2ccccc2C[C@H]1O | 743 nM (active) | –
O=C(NC1CCNCC1)c1[nH]ncc1NC(=O)c1c(Cl)cccc1Cl | 59 nM (active) | –
CC(C)c1cnn2c(NCc3ccccc3)cc(N[C@@H](CO)[C@H](O)CO)nc12 | 118 nM (active) | –
Nc1nc(Nc2ccc(S(N)(=O)=O)cc2)nn1C(=O)c1c(F)cccc1F | 2960 nM (active) | –
Clc1ccc2ncc(-c3cccc(NC4CNC4)n3)n2c1 | 4690 nM (active) | –
Cc1cc(Nc2cc(N3CCN(C)CC3)nc(C=Cc3ccccc3)n2)n[nH]1 | 10800 nM (active) | –
COC(=O)[C@]12CCC(C)(C)C[C@@H]1[C@@H]1C(=O)C=C3[C@@]4(C)C=C(C#N)C(=O)C(C)(C)[C@@H]4CC[C@@]3(C)[C@]1(C)CC2 | 372 nM (active) | –

Compound | Potency | activity change, negative = cytotoxic
CC(C)(O)CCc1ccc(OCc2cc(-c3cccc(OC(F)F)c3)c3ncccc3c2)cc1 | inactive | –
Nc1ccccc1NC(=O)c1ccc(CNC(=O)OCc2cccnc2)cc1 | 1480 nM (active) | –
CC(=O)Nc1sc2c(c1-c1nc3ccccc3s1)CNC2 | 18700 nM (active) | –
Cn1c(=O)n(-c2ccc(C(C)(C)C#N)cc2)c2c3cc(-c4cnc5ccccc5c4)ccc3ncc21 | 29.6 nM (active) | –
COc1ccc(OC)c(-c2nnc3ccc(-c4ccc(OC)c(O[C@@H]5CCOC5)c4)nn23)c1 | 14800 nM (active) | –
C[C@H]1C[C@@H]2[C@@H]([C@@H](O)C[C@@]3(C)[C@H]2CC[C@]3(O)C(=O)CO)[C@@]2(C)C=CC(=O)C=C12 | inactive | –
CCOc1cc2ncc(C#N)c(Nc3ccc(F)c(Cl)c3)c2cc1NC(=O)C=CCN(C)C | 29.6 nM (active) | –
Nc1nc(NCCNc2ncc(-n3ccnc3)c(-c3ccc(Cl)cc3Cl)n2)ccc1[N+](=O)[O-] | 9350 nM (active) | –
Cc1ccc(CN2CCNCC2)cc1NC(=O)CNc1ccc(F)c(F)c1 | inactive | –
O=C(Nc1ncc(-c2cc(C(F)F)nn2-c2c(Cl)cccc2Cl)s1)C1CC1 | 296 nM (active) | –
C1Cc2[nH]nc(-c3nn[nH]n3)c2C1 | inactive | –
COC(=O)Nc1ccc(-c2nc(N3CCOCC3)c3cnn(C4CCN(Cc5cccnc5)CC4)c3n2)cc1 | 4690 nM (active) | –
CC(=O)OCCN1C(=O)c2c(C)nc3ccc(S(=O)(=O)N4CCOCC4)cc3c2C1=O | 7430 nM (active) | –
NC1(Cc2ccc(Cl)cc2)CCN(c2ncnc3[nH]ccc23)CC1 | 14800 nM (active) | –
C[C@@H](Oc1cc(-n2cnc3ccc(CN4CCN(C)CC4)cc32)sc1C(N)=O)c1ccccc1C(F)(F)F | 74.3 nM (active) | –
COc1ccc(CC2c3cc(OC)c(OC)cc3CC[N+]2(C)CCC(=O)OCCCCCOC(=O)CC[N+]2(C)CCc3cc(OC)c(OC)cc3C2Cc2ccc(OC)c(OC)c2)cc1OC (stereo not given) | – | -4.72% [at 9.22 µM]
COc1ccc(CC2SC(=O)NC2=O)cc1C(=O)NCc1ccc(C(F)(F)F)cc1 (stereo not given) | inactive | –
CC(C)C[C@H](NC(=O)CNC(=O)c1cc(Cl)ccc1Cl)B(O)O | 1480 nM (active) | –
CNC(=O)c1c(F)cccc1Nc1nc(Nc2cc3c(cc2OC)CCN3C(=O)CN(C)C)nc2[nH]ccc12 | 93.5 nM (active) | –
Cn1c2cc(S(C)=O)sc2c2cnn(Cc3cccc(N)c3)c(=O)c21 (stereo not given) | inactive | –
